Assay results as given in PubChem BioAssay (EPA / NIEHS).
Activity calls are given as the source filed them. Rule for the calls: active = hit-call score of the fitted dose curve at least 0.9, where 1 is the maximum; inactive = score below 0.9.

Test: CCTE_Shafer_MEA_acute_per_network_burst_spike_number_mean: CCTE's Neural Acute Assay for Average Number of Spikes in a Network Burst, Shafer Lab (AID 2284019)
Protocol: CCTE_Shafer_MEA_acute assay is conducted using Axion Biosystems 48 well microelectrode array (MEA) plates and Maestro recording system. Each well of the MEA plate contains a grid of 16 microelectrodes embedded in the culture surface. Electrically active cells, such as neurons, can be cultured over the electrodes, and electrical activity in these cells can be recorded extracellularly. The spontaneous firing of neurons is captured from each electrode on a microsecond timescale providing both temporally and spatially precise data. […] The CCTE_Shafer_MEA_acute assay uses primary cultures of rat cortical neurons. As these cultures mature over time, neural networks develop functional activity and form cohesive networks in which electrical activity can be highly coordinated. Baseline 40-minute recordings are made on days post-plating 13 or 15, followed by a secondary 40-minute recording after chemical exposure.CCTE_Shafer_MEA_acute_per_network_burst_spike_number_mean is a component of the CCTE_Shafer_MEA_acute assay. It measures the average number of spikes (action potential firings) in a network burst (temporally-clustered group of spikes across multiple electrodes) as the total number of spikes in a network burst divided by the number of network bursts during a recording in a microelectrode array (MEA) using Axion Biosystems Maestro 768 channel amplifier with the AxIS adaptive spike detector. The recordings before and after chemical treatment are used to calculate a percent change in the mean number of spikes in a network burst in each well.Data from the assay component CCTE_Shafer_MEA_acute_per_network_burst_spike_number_mean was analyzed into 1 assay endpoint. This assay endpoint, CCTE_Shafer_MEA_acute_per_network_burst_spike_number_mean, was analyzed in the negative analysis fitting direction relative to DMSO as the negative control and baseline of activity. Using a type of functional reporter, gain or loss-of-signal activity can be used to understand electrical activity.
Spontaneous activity in the cortical cultures was recorded using an Axion Biosystems Maestro 768 channel amplifier and Axion Integrated Studios (AxIS) v1.8 (or later) software. The amplifier recorded from all channels simultaneously (gain = 1200 x; sampling rate = 12.5 kHz/channel): raw signals were filtered with a Butterworth band-pass filter (300-5000 Hz), which filters out slower local field potentials leaving only fast potentials, i.e., "spikes", arising from extracellular currents associated with action potentials (Pine 2006; Wheeler and Nam 2011). On-line spike detection of filtered signals was conducted with the AxIS adaptive spike detector, using a threshold of 8x the root mean squared (rms) noise on each channel. Any electrodes with rms noise levels greater than 5 uV were grounded (e.g., no data were recorded). Once grounded, an electrode was grounded for the duration of the experiment. All recordings were conducted at 37 C. Wells were deemed usable if on the day of the exposure >/= 10 electrodes were active (defined as >/= 5 spikes/min). On DIV 13 or 15, a minimum of three wells from one cortical culture preparation were treated with each compound (0.03-40 uM). Prior to recording baseline activity, each mwMEA plate was placed in the Maestro at 37 C and allowed to sit for 20 min while firing rates stabilized. Baseline activity (40 min) was recorded before the addition of each compound. An additional 40 min of spontaneous activity was recorded in the presence of each compound. Changes in network parameters relative to baseline were assessed following compound treatment.

| Structure (SMILES) | outcome | AC50 |
| --- | --- | --- |
| CC(C)(COC(=O)c1ccccc1)COC(=O)c1ccccc1 | inactive | – |
| NCCNCCN | inactive | – |
| CC(=O)[C@H]1CC[C@H]2[C@@H]3CC=C4C[C@@H](O)CC[C@]4(C)[C@H]3CC[C@]12C | – | 15 µM (active) |
| Nc1cc([N+](=O)[O-])ccc1O | – | 0.0403 µM (active) |
| OC1OC[C@@H](O)[C@H](O)[C@H]1O (stereo partly specified) | inactive | – |
| CC[Si](OC(C)=O)(OC(C)=O)OC(C)=O | inactive | – |
| C[C@H]1C[C@@H]2[C@H]([C@@H](O)C[C@@]3(C)[C@H]2CC[C@]3(O)C(=O)CO)[C@@]2(C)C=CC(=O)C=C12 | inactive | – |
| C=CCOC(=O)CCC1CCCCC1 | inactive | – |
| OC[C@H]1O[C@H](O[C@]2(CCl)O[C@H](CCl)[C@@H](O)[C@@H]2O)[C@H](O)[C@@H](O)[C@H]1Cl | inactive | – |
| CCC(=O)OCc1ccccc1 | inactive | – |
| CC(=O)OCCC(C)CC(C)(C)C (stereo unspecified) | inactive | – |
| CCCCCCCCC=O | inactive | – |
| COc1cc(C=O)ccc1OC(=O)C(C)C | – | 3.8 µM (active) |
| CN(C)C(=N)N=C(N)N | inactive | – |
| C=C[Si](OCC)(OCC)OCC | inactive | – |
| Cc1cc(C2(c3cc(C)c(O)cc3C)OS(=O)(=O)c3ccccc32)c(C)cc1O | – | 25.9 µM (active) |
